# Results filed as inconclusive are left out. Entries that show only a call come without a potency. The source made the active and inactive calls. Calls follow the shape of the dose curve; as a rule, active = well fitted inhibition curve with a large enough effect; inconclusive = small, poorly fitted or top-dose-only effect, or effect the other way; inactive = flat fitted curve, though single readings scatter.
# Target: Pyruvate kinase (Leishmania mexicana) (UniProt Q27686)
# Assay: Confirmation Assay for Inhibitors of Leishmania Mexicana Pyruvate Kinase (LmPK): for Probe SAR
# Conditions: purified LmPK, ATP generation, Kinase-Glo luminescence; series mostly up to 57.5 µM
# Description: NIH Chemical Genomics Center [NCGC] Malcolm Walkinshaw, Hugh Morgan, Linda Gilmore University of Edinburgh, UK MLPCN Grant: 1 R03 MH085697-01 NCGC Assay Overview: Pyruvate kinase (L. Mexicana) (LmPK) enzyme was supplied as a highly purified (>95% pure) sulphate-free preparation from University of Edinburgh, UK and assayed for its ability to generate ATP from ADP using phosphoenolpyruvate (PEP) as a substrate. ATP generation was detected in a coupled reaction by luciferase-mediated luminescence, an ATP-dependent process. Pyruvate kinase substrates, PEP and ADP, were present in the assay at Km and approximately 10-fold below Km respectively. The enzyme was assayed at an intermediate level of activity to screen for both inhibitors and activators.
# NCGC Assay Protocol Summary: Three uL of enzyme mix (kept on ice) in assay buffer (50 mM Imidazole pH7.2, 50 mM KCl, 7 mM MgCl2, 0.01% Tween 20, 0.05% BSA) containing PEP (0.5 mM final concentration) and LmPK (0.1 nM final concentration) was dispensed into white solid bottom 1,536 well microtiter plates. 23 nL of compound were delivered by a pin tool and 1 uL of ADP mix in assay buffer (r.t; 0.1 mM final ADP concentration) was added. Plates were incubated at room temperature for 1 hour. Two uL of detection mix (Kinase-Glo, Promega; at 4 degree Celsius protected from light) was added and luminescence read by a ViewLux (Perkin Elmer) at 1 second exposure/plate. Data were normalized to the uninhibited and AC100 inhibition (no enzyme). To monitor activation, the first column contained a five-fold concentration of LmPK (0.5 nM).
# Potency is read from the fitted curve at half-maximal effect.
# Chain of Pyruvate kinase (Leishmania mexicana) (Q27686 whole entry, looked up): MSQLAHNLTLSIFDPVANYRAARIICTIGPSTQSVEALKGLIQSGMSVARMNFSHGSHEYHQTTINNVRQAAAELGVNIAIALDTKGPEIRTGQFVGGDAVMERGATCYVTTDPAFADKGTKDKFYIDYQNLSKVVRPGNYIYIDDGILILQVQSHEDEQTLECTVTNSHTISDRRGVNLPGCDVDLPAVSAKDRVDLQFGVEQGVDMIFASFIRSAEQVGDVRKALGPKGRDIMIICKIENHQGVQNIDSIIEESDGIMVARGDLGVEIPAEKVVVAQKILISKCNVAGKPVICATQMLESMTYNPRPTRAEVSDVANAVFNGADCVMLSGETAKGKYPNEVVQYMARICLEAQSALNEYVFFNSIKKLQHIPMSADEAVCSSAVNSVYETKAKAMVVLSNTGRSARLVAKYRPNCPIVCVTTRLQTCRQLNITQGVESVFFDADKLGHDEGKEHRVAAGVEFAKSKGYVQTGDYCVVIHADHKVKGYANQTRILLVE
row,Compound,Potency
1,CC(=O)Nc1ccc(S(=O)(=O)Nc2ccc(C)c(C)c2)cc1,inactive
2,O=C1CCc2cc(S(=O)(=O)NCc3ccccc3)ccc2N1,inactive
3,Cc1ccc(NS(=O)(=O)c2cc3c(cc2C)NC(=O)CO3)cc1C,inactive
4,O=S1(=O)N=C(Oc2cccc(Br)c2)c2ccccc21,3.66 µM (active)
5,O=S1(=O)N=C(Oc2ccc(C(F)(F)F)cc2)c2ccccc21,3.66 µM (active)
6,Cc1ccc(C)c(SC2=NS(=O)(=O)c3cc(C(=O)NCc4ccccc4)ccc32)c1,5.8 µM (active)
7,Cc1nc(-c2ccc(S(=O)(=O)Nc3ccc(C)c(C)c3)s2)cs1,inactive
8,Cc1ccc(NS(=O)(=O)c2ccc3c(c2)N(C)CCO3)cc1C,inactive
9,Cc1ccc(Nc2c(-c3ccc(C)s3)nc3cccc(C)n23)cc1,inactive
10,COC(=O)c1ccccc1S(=O)(=O)Nc1cc(=O)c2ccccc2[nH]1,inactive
11,O=S1(=O)N=C(Oc2cccc(C(F)(F)F)c2)c2ccccc21,4.61 µM (active)
12,O=C1NS(=O)(=O)c2cc3c(cc21)C(=O)NS3(=O)=O,inactive
13,CSc1cc2c(s1)c1cnn(Cc3cccc(O)c3)c(=O)c1n2C,inactive
14,O=C1c2ccccc2C(=O)N1c1cccnc1,inactive
15,O=S(=O)(Nc1ccc(O)c(NS(=O)(=O)c2ccccc2)c1)c1ccccc1,inactive
16,Nc1ccccc1OC1=NS(=O)(=O)c2ccccc21,inactive
17,Cc1ccc(NS(=O)(=O)c2ccc3c(c2)CCN(C(=O)C(F)(F)F)C3)cc1C,inactive
18,Cc1ccc2nc(-c3ccc(C)o3)c(Nc3ccc(Cl)cc3)n2c1,inactive
19,O=S(=O)(c1ccc2c(c1)OCCO2)N1CCN(S(=O)(=O)c2c(F)cccc2F)CC1,inactive
20,COc1ccccc1N1C(=O)c2ccccc2C1=O,inactive

row,Compound,Potency
1,Cc1ccc(-c2nc3ccc(Cl)cn3c2Nc2ccccc2)o1,inactive
2,O=S1(=O)N=C(Sc2cccc3cccnc23)c2ccccc21,2.91 µM (active)
3,Cc1ccc(NS(=O)(=O)c2ccc(F)cc2)cc1C,inactive
4,O=C1CCc2cc(S(=O)(=O)Nc3ccc4ccccc4c3)ccc2N1,inactive
5,Cc1ccc(C)c(SC2=N[S+](=O)([O-])c3cc(C(=O)Nc4ccc5ncccc5c4)ccc32)c1,inactive
6,Cc1cc(C)n2c(Nc3ccccc3)c(-c3ccc(C)o3)nc2n1,inactive
7,O=C1c2ccccc2C(=O)N1c1noc2ccccc12,inactive
8,O=S1(=O)N=C(N2CCOCC2)c2ccccc21,inactive
9,O=C1c2ccccc2C(=O)N1c1ccc(Cl)cc1,inactive
10,Cc1ccc(Nc2c(-c3ccc(C)s3)nc3ccccn23)cc1,inactive
11,Cc1ccc(NS(=O)(=O)c2ccc3c(c2)CCCC(=O)N3)cc1C,inactive
12,O=C1c2ccccc2C(=O)N1c1cccc2ncccc12,inactive
13,Nc1cc(S(=O)(=O)N2CCN(S(=O)(=O)c3ccc4c(c3)OCCO4)CC2)ccn1,inactive
14,Nc1ccc2c(c1)C(=O)NS2(=O)=O,inactive
15,Cc1ccc(C)c(O)c1,inactive
16,Cc1ccc(NS(=O)(=O)c2cc3c(cc2Cl)NC(=O)CO3)cc1C,inactive
17,Cc1cccc(NS(=O)(=O)c2ccc3c(c2)CCC(=O)N3)c1,inactive
18,Cc1ccccc1Nc1c(-c2ccc(Cl)s2)nc2ccccn12,inactive
19,COc1ccc(NS(=O)(=O)c2ccccc2)cc1NS(=O)(=O)c1ccccc1,inactive
20,COc1ccc(O)cc1,inactive

# Reference: PubChem BioAssay AID2561 (National Center for Advancing Translational Sciences (NCATS), 2010)
